# Bioassay records deposited in PubChem by Broad Institute.
# This is one part of a sample in which hits are shown more often than they occur.
# CD40 NFkB inh – CD40 pathway inhibition in BL2 cells; BL2 NF-kB luciferase reporter, CD40L-induced, 4 h; inhibition, % at 10 µM; 0.94% of 83,000 active; AID 1053188;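 active means mean inhibition of at least 50% with a set share of replicates also reaching that level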;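 further: 0% = neutral control wells and 100% = IKK inhibitor VII at 50 µM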
# An asterisk follows results filed as active; ! = a repeat was not active; [ ] = another dose, or the depositor's remark.
SMILES,CD40 NFkB inh
OCC[n+]1ccc(/C=C/c2c[nH]c3ccccc23)cc1,5
CC(C)C(Cl)=NOC(=O)Nc1ccc(S(N)(=O)=O)cc1,112*
N#C[C@H]1N[C@H](CO)[C@H]1c1ccc(C#CC2CCCC2)cc1,62*
N#C[C@@H]1[C@@H](c2ccccc2-c2cccc(F)c2)[C@H](CO)N1C(=O)C1CCCCC1,10[25 µM]
CC(=O)OC1CCC2(C)C(CCC3C4CC=C(C(C)=O)C4(C)OC(=O)CC32)C1 (stereo not drawn),98*
Cc1ccc(S(=O)(=O)N[C@@H]2CC[C@@H](CCn3cc(C4CCCC4)nn3)O[C@H]2CO)cc1,2
N#C[C@H]1[C@H](c2ccccc2-c2ccc(F)cc2)[C@@H](CO)N1C(=O)NC1CCCCC1,30[25 µM]
OC(COC(c1ccc(F)cc1)c1ccc(F)cc1)CN1CCCC1 (stereo not drawn),6
C[C@H]1CCCCO[C@@H](CN(C)C(=O)C2CCCCC2)[C@@H](C)CN([C@@H](C)CO)C(=O)c2cc(NS(=O)(=O)c3ccccc3)ccc2O1,10[25 µM]
C[C@@H]1CN([C@@H](C)CO)C(=O)c2cc(NC(=O)C3CCCCC3)ccc2O[C@H]1CN(C)Cc1ccc2c(c1)OCO2,-4[25 µM]
O=C(NC[C@H]1[C@H](c2ccccc2)[C@H](CO)N1Cc1cccnc1)c1ccccn1,0[25 µM]
COc1ccc(/C=N/NC(=O)CCn2cnc3ccccc32)cc1,-7
CC(C)[C@@H]1COCn2nncc2CC[C@H](Cc2ccc(-c3ccccc3)cc2)C(=O)N1,2
CCCC(=O)Nc1ccc2c(c1)OC[C@H](C)N(S(=O)(=O)c1cn(C)cn1)C[C@@H](C)[C@@H](OC)CN(C)C2=O,-13[25 µM]
COc1ccccc1CNC(=O)C[C@H]1C[C@H]2c3cc(NS(=O)(=O)c4ccc(F)cc4)ccc3O[C@H]2[C@H](CO)O1,5[25 µM]
c1ccc(-c2noc(-c3ccc4c(c3)OCO4)n2)nc1,75*
C[C@@H]1CN(C)C(=O)c2cc([N+](=O)[O-])ccc2O[C@H]1CN(C)C(=O)OC(C)(C)C,26
CCc1nnc(NC(=O)C2Cc3ccccc3CN2S(=O)(=O)CC)s1 (stereo not drawn),-20
O=S(=O)(c1ccccc1)N1CC[C@@H]2[C@H](CO)Nc3ccc(C#CC4CCCCC4)cc3[C@@H]21,9[25 µM]
C[C@@H]1CN(C)C(=O)c2cccc(N)c2O[C@@H]1CN(C)C(=O)OC(C)(C)C,10
Oc1c(C(Nc2ccccn2)c2ccccn2)ccc2cccnc12 (stereo not drawn),-6
C[C@@H]1CN([C@@H](C)CO)C(=O)c2cc(NC(=O)CCN3CCOCC3)ccc2O[C@@H]1CN(C)Cc1ccc(C(F)(F)F)cc1,9[25 µM]
C[C@@H](NC(=O)[C@H]1[C@H](CO)[C@H]2Cn3c(ccc(-c4ccccc4)c3=O)[C@H]2N1C)c1ccccc1,3[25 µM]
COc1ccc2c3c([nH]c2c1)[C@@H](CO)N(C(=O)CN1CCOCC1)CC31CCN(CC2CCCC2)CC1,8[25 µM]
CCN(CC(=O)Nc1cc(Cl)ccc1C)C(=O)CSCc1c(C)noc1C,1
SMILES,CD40 NFkB inh
Cc1ccc(S(=O)(=O)C=CS(=O)(=O)c2ccc(C)cc2)cc1,101*
Cc1cc(OCC(=O)OCC(=O)NCc2ccco2)ccc1Cl,31*
O=C(Nc1ccc(C(F)(F)F)cc1)N1C[C@@H]2N[C@H](C1)C2c1ccc(-c2ccccc2)cc1 (stereo partly drawn),70*!
COc1ccccc1NC(=S)NN=C(C)c1ccccn1,90*
CSc1nc2c([nH]1)c(=S)n(C)c(=O)n2C,74*
COc1ccccc1CNC(=O)C[C@@H]1CC[C@H]2[C@@H](COC[C@H](O)CN2Cc2ccc3c(c2)OCO3)O1,18[25 µM]
Cc1ccccc1S(=O)(=O)N1[C@@H]2CNC[C@H]1[C@@H]2c1ccc(-c2ccc(C#N)cc2)cc1,8[25 µM]
COc1ccc(C(=O)N2CCOCC2)cc1S(=O)(=O)N(C)Cc1ccccc1,8
CNC(=O)Nc1ccc(S(N)(=O)=O)cc1,10
O=C(Nc1cccc(Cl)c1)N1C[C@H]2[C@@H](c3ccccc31)[C@H](CO)N2C(=O)C1CC1,-2
O=S(=O)(c1ccccc1)N1CC2(C1)[C@H](c1ccccc1)[C@@H](CO)N2CC1CCOCC1,-10[25 µM]
O=C(CCN1CCCCC1)N[C@H]1CC[C@@H](CCNS(=O)(=O)c2ccccc2)O[C@H]1CO,-8
CCC(=O)N1[C@H](CO)[C@@H](c2ccccc2)[C@@H]1CN(CC)C(=O)c1cccc(F)c1,-6[25 µM]
N#C[C@H]1N[C@H](CO)[C@H]1c1ccc(C#Cc2ccc(F)cc2)cc1,4[25 µM]
O=C(Nc1ccccc1)c1cccc(N2CCCC2=O)c1,-43
O=C(C1CCC1)N1CC[C@@H]2[C@@H](CO)Nc3ccc(C#Cc4ccc(F)cc4)cc3[C@@H]21,11[25 µM]
CCC1(O)CC2CN(CCc3c([nH]c4ccccc34)C(C(=O)OC)(c3cc4c(cc3OC)N(C)C3C(O)(C(=O)OC)C(C(=O)OC)C5(CC)C=CCN6CCC43C65)C2)C1 (stereo not drawn),15[25 µM]
CCn1c(-c2ccccc2)c(C(=O)CCl)c2ccccc21,22
COCCOC(=O)C1=C(C)NC(C)=C(C(=O)OC(C)C)C1c1cccc([N+](=O)[O-])c1 (stereo not drawn),-26
CCC(=O)N1C[C@@H](C)[C@@H](OC)CN(C)C(=O)c2cc(NC(=O)Nc3ccc(Cl)cc3)ccc2OC[C@H]1C,9[25 µM]
